The values that follow come from the supplement of paper PMC5662767.

Where a name gives a salt, the structure may show the parent alone.

The test system of this assay is Drosophila S2 cl14 SmoIP sensor cells. Nature of the assay: normalized SmoIP GFP fluorescence (untreated unstimulated = 0%, untreated Hh-stimulated = 100%); higher = more Smo activation sensor fluorescence. The following applies: compound concentration: 2 uM, 24 h.
The mark [1] stands for this setting: stimulation: Hh conditioned medium (+Hh).
Setting [2] is: stimulation: mock conditioned medium (-Hh).
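Also: flow cytometry read-out as median GFP intensity of gated cells, compounds added 30 min before Hh-conditioned or mock medium, mock-treated cells serving as unstimulated baseline.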

With `Cc1ccc(NC(=O)C2(c3ccc4c(c3)OC(F)(F)O4)CC2)nc1-c1cccc(C(=O)O)c1`, the “normalized SmoIP GFP fluorescence” value under setting [1] worked out at 80%.

For `COc1ccc2[nH]c([S+]([O-])Cc3ncc(C)c(OC)c3C)nc2c1` (configuration not stated) [Omeprazole], under setting [1], the “normalized SmoIP GFP fluorescence” value was determined as 97%.

For `CNC(=O)c1ccc(N2C(=S)N(c3ccc(C#N)c(C(F)(F)F)c3)C(=O)C2(C)C)cc1F`, the “normalized SmoIP GFP fluorescence” value under setting [1] was 113% and the “normalized SmoIP GFP fluorescence” value under setting [2] was determined as 4.03%.

In the case of `O=C(Nc1cccc(Cl)c1)Nc1ncc(CCNc2ncnc3ccsc23)s1`, the “normalized SmoIP GFP fluorescence” value runs as follows: under setting [1], 127%; under setting [2], 11%.

With `OC[C@@H](O)CN1CCN(c2ccccc2)CC1` [levodropropizine], the “normalized SmoIP GFP fluorescence” value reads like this: under setting [1], 94.5%; under setting [2], -2.93%.

As to `O=S(=O)(c1ccccc1)N(CC(F)(F)F)c1ccc(C(O)(C(F)(F)F)C(F)(F)F)cc1`, the “normalized SmoIP GFP fluorescence” value is 104% under setting [1] and -1.85% under setting [2].

For `Cc1cc2c(F)c(Oc3ncnn4cc(OC[C@@H](C)O)c(C)c34)ccc2[nH]1` [Brivanib], the “normalized SmoIP GFP fluorescence” value under setting [1] amounted to 97.5% and the “normalized SmoIP GFP fluorescence” value under setting [2] amounted to 0.489%.

As for `O=C(CCCCCCC(=O)Nc1ccccc1)NO` [Vorinostat-(SAHA)], the “normalized SmoIP GFP fluorescence” value runs as follows: under setting [1], 89.9%; under setting [2], 37.6%.

`CCn1c(-c2nonc2N)nc2c(C#CC(C)(C)O)ncc(OC[C@H]3CCCNC3)c21`: the “normalized SmoIP GFP fluorescence” value was 98.8% under setting [1] and -8.56% under setting [2].

Take `O=C(O)Cc1ccccc1Nc1c(Cl)cccc1Cl` [Diclofenac-sodium]: the “normalized SmoIP GFP fluorescence” value under setting [1] was found to be 110% and the “normalized SmoIP GFP fluorescence” value under setting [2] came out at 4.03%.

As for `C=CCn1c(=O)c2cnc(Nc3ccc(N4CCN(C)CC4)cc3)nc2n1-c1cccc(C(C)(C)O)n1`, the “normalized SmoIP GFP fluorescence” value was 58.7% under setting [1] and -13.9% under setting [2].

`O=C1[C@H](Cc2ccc(O)cc2)N2C(=O)CCN(C(=O)NCc3ccccc3)[C@H]2CN1Cc1cccc2ccccc12`: the “normalized SmoIP GFP fluorescence” value is, setting by setting: under setting [1], 125%; under setting [2], -2.82%.

In the case of `CN1C2CCC1CC(OC(=O)C(O)c1ccccc1)C2` (configuration not stated) [homatropine-bromide], the “normalized SmoIP GFP fluorescence” value under setting [1] worked out at 102% and the “normalized SmoIP GFP fluorescence” value under setting [2] was -4.81%.

On to `COc1ncc(-c2ccc3nccc(-c4ccnnc4)c3c2)cc1NS(=O)(=O)c1ccc(F)cc1F`, for which the “normalized SmoIP GFP fluorescence” value runs as follows: under setting [1], 57.4%; under setting [2], -10.6%.

Regarding `c1ccc2c(c1)CCCC2C1=NCCN1` (configuration not stated) [tetrahydrozoline-hcl], the “normalized SmoIP GFP fluorescence” value reads like this: under setting [1], 115%; under setting [2], -0.491%.

Regarding `Cn1c(Nc2ccc(C(F)(F)F)cc2)nc2cc(Oc3ccnc(-c4ncc(C(F)(F)F)[nH]4)c3)ccc21`, the “normalized SmoIP GFP fluorescence” value was determined as 183% under setting [1] and 2.32% under setting [2].

Turning to `Cn1cc(-c2ccc3nnc(C(F)(F)c4ccc5ncccc5c4)n3n2)cn1`, the “normalized SmoIP GFP fluorescence” value was 96.1% under setting [1] and -2.42% under setting [2].

Consider `C/C(=C\C(=O)Nc1ccccc1C(=O)O)c1ccc2ccccc2c1`, for which the “normalized SmoIP GFP fluorescence” value under setting [1] is 109% and the “normalized SmoIP GFP fluorescence” value under setting [2] is -2.42%.

Take `CCCC(CCC)C(=O)O` [Sodium-valproate]: the “normalized SmoIP GFP fluorescence” value is 110% under setting [1] and -4.68% under setting [2].

Consider `OCCn1cc(-c2cnc3nnn(Cc4ccc5ncccc5c4)c3n2)cn1`, for which the “normalized SmoIP GFP fluorescence” value under setting [1] is 110% and the “normalized SmoIP GFP fluorescence” value under setting [2] is 1.03%.

For `CS(=O)(=O)N1CCc2c(-c3cnc(N)nc3)nc(N3CCOCC3)nc21`, the “normalized SmoIP GFP fluorescence” value was 134% under setting [1] and -15.8% under setting [2].

With `Cc1cc([C@@H](C)Nc2ccccc2C(=O)O)c2nc(N3CCOCC3)cc(=O)n2c1`, the “normalized SmoIP GFP fluorescence” value reads like this: under setting [1], 94.8%; under setting [2], -5.22%.

`CCN(CC)CCOC(=O)c1ccc(N)cc1` [procaine-novocaine-hcl]: the “normalized SmoIP GFP fluorescence” value was 107% under setting [1] and -3.5% under setting [2].

For `CO[C@H]1C[C@@H]2CC[C@@H](C)[C@@](O)(O2)C(=O)C(=O)N2CCCC[C@H]2C(=O)O[C@H]([C@H](C)C[C@@H]2CC[C@@H](OP(C)(C)=O)[C@H](OC)C2)CC(=O)[C@H](C)/C=C(\C)[C@@H](O)[C@@H](OC)C(=O)[C@H](C)C[C@H](C)/C=C/C=C/C=C/1C` [Deforolimus], the “normalized SmoIP GFP fluorescence” value reads like this: under setting [1], 23.8%; under setting [2], -8.56%.

On to `CCCc1nn(C)c2c(=O)[nH]c(-c3cc(S(=O)(=O)N4CCN(C)CC4)ccc3OCC)nc12` [Sildenafil-citrate], for which the “normalized SmoIP GFP fluorescence” value reads like this: under setting [1], 76.3%; under setting [2], -1.88%.

`CCC[C@H](NC(=O)[C@@H]1[C@H]2CCC[C@H]2CN1C(=O)[C@@H](NC(=O)[C@@H](NC(=O)c1cnccn1)C1CCCCC1)C(C)(C)C)C(=O)C(=O)NC1CC1` [Telaprevir(VX-950)]: the “normalized SmoIP GFP fluorescence” value runs as follows: under setting [1], 120%; under setting [2], 1.03%.

With `COc1ccccc1N1CCN(CCN(C(=O)C2CCCCC2)c2ccccn2)CC1`, the “normalized SmoIP GFP fluorescence” value reads like this: under setting [1], 125%; under setting [2], 7.01%.

Regarding `CN1C(C(=O)Nc2ccccn2)=C(O)c2sc(Cl)cc2S1(=O)=O` [lornoxicam-xefo], the “normalized SmoIP GFP fluorescence” value under setting [1] came out at 129% and the “normalized SmoIP GFP fluorescence” value under setting [2] is -4.89%.

Consider `COc1cc2c(cc1OC)CC(=O)N(CCCN(C)C[C@@H]1Cc3cc(OC)c(OC)cc31)CC2` [ivabradine-hcl-procoralan], for which the “normalized SmoIP GFP fluorescence” value under setting [1] is 111% and the “normalized SmoIP GFP fluorescence” value under setting [2] was -11.2%.

Consider `Cc1cnc(NC(=O)Nc2cc(Br)c(C)cc2OC[C@@H]2CNCCO2)cn1`, for which the “normalized SmoIP GFP fluorescence” value under setting [1] came to 112% and the “normalized SmoIP GFP fluorescence” value under setting [2] was -14.5%.

As for `CN(C[C@@H]1COCCO1)S(=O)(=O)Nc1ccc2ccc3ncc(-c4cnn(C)c4)cc3c(=O)c2c1`, the “normalized SmoIP GFP fluorescence” value worked out at 79.1% under setting [1] and 16.3% under setting [2].

Regarding `NC(=O)N1CCC(CC(=O)N2CCC(C3c4ncc(Br)cc4CCc4cc(Cl)cc(Br)c43)CC2)CC1` (configuration not stated), the “normalized SmoIP GFP fluorescence” value reads like this: under setting [1], 127%; under setting [2], 10.1%.
